HER2 expr 66K – inhibitors of human Her2 kinase expression; SKBR-3 HER2 protein level, AlphaScreen, 18-24 h; hits give low values; HER2 level % of control, % at 10 µM; 65,000 tested, 0.69% active;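 active = HER2 level under 5% of the carrier-only control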;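 note: lower value means stronger loss of Her2 protein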
HePTP inhibitor – inhibitors of human HePTP phosphatase. inhibition, % at 20 µM. P35236. recombinant HePTP phosphatase activity, OD absorbance. 110,000 tested, 0.64% active; in the data active = inhibition above about 50%
E coli RNAP – Escherichia coli RNA polymerase inhibition; P0A8V2; E. coli RNA polymerase, fluorescence transcription assay; inhibition, %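 (tested at 10 µM)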; 62,000 tested, 0.2% active; AID 559; in the data active = inhibition above about 20%
TNAP act DEA – activates human TNAP at intermediate phosphate acceptor concentration. P05186. purified TNAP, CDP-star luminescence, 100 mM DEA, 30 min; hits give high values; scale: 0 levamisole-inhibited, 1 vehicle-only enzyme. activation factor at 20 µM. 64,000 tested, under 10 active. AID 813;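 active = activation factor of at least 2 at 20 µM, relative to controls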
Hsp90 block – displaces geldanamycin probe from tumor Hsp90; inhibition, % at 30 µM; NCI-N417 lysate Hsp90, Cy3B-geldanamycin FP displacement; AID 429; 64,000 tested, 0.35% active; P07900;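 active = inhibition above 50%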
MT1-MMP txn act – MT1-MMP promoter transcription activation; HT1080 MT1-MMP promoter luciferase reporter, luminescence, overnight; hits give high values; AID 750; 86,000 tested, 0.16% active; activation factor at 10 µM;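 active = activation factor of at least 2 for MT1-MMP transcription at 10 µM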
Hits are given with their value; i = inactive; nt = no result given. Most compounds without a hit are left out; they make up all but 1.1% or so of the library.

SMILES | HER2 expr 66K | HePTP inhibitor | E coli RNAP | TNAP act DEA | Hsp90 block | MT1-MMP txn act
COc1ccc(C2CC(=O)C3=C(C2)Nc2ncnn2C3c2ccccc2C)cc1 (stereo unspecified) | i | i | i | i | i | i
N#Cc1ccc(-c2ccco2)nc1SCC(=O)c1ccc(Cl)cc1 | i | i | 21 | i | i | i
O=C1N=c2ccc(Br)cc2=C1c1sc(Nc2ccc(O)cc2)nc1O | nt | 93.0 | nt | nt | nt | nt
COc1cc(/C=N\N2CCN(Cc3ccc(C)cc3)CC2)cc(Br)c1O | nt | 77.2 | nt | nt | nt | nt
CCSC1=C(C#N)C(c2ccc([N+](=O)[O-])cc2)CC(=O)N1 (stereo unspecified) | nt | i | nt | nt | nt | nt
Cn1cccc1/C=C1/C(=O)NC(=S)N(c2cccc(Cl)c2)C1=O | nt | 100.6 | nt | nt | nt | nt
O=S(=O)(Nc1ccccc1CO)c1ccc2ccccc2c1 | nt | i | nt | nt | nt | nt
N#CC1=C2SCN(c3ccccc3)CN2C(=O)CC1c1c(Cl)cccc1Cl (stereo unspecified) | i | i | i | i | i | i
C=CCN1C(=O)/C(=C\c2ccc(-c3ccc(OC)cc3[N+](=O)[O-])o2)C(=O)NC1=S | nt | i | nt | nt | nt | nt
O=C(c1ccc2ccccc2c1)N1CCN(c2ccc(O)cc2)CC1 | i | i | i | i | 91.9 | i
CN1CCN(c2nc(-c3cccnc3)nc3ccccc23)CC1 | i | i | nt | i | i | i
CCOC(=O)c1c(C)sc(Sc2ccccc2[N+](=O)[O-])c1OC(C)=O | nt | i | nt | nt | nt | nt
C=CCn1c(SCC(=O)c2ccc(O)c(O)c2)nnc1-c1ccccc1OC | i | i | i | i | 71.0 | i
Cc1ccc(OCC(=O)N/N=C\c2ccc(-c3ccc([N+](=O)[O-])cc3)o2)cc1 | nt | i | nt | nt | nt | nt
CCn1c(SCC(=O)c2ccc(F)cc2)nnc1-c1ccoc1C | i | i | i | i | i | i
CCOC(=O)C(Cc1c[nH]c2ccccc12)NC(=O)c1cc2ccccc2oc1=O (stereo unspecified) | nt | i | nt | nt | nt | nt
Cc1nonc1NC1(O)C(=O)c2ccccc2C1=O | nt | i | nt | nt | nt | nt
CCn1c(SCC(=O)c2ccc(O)c(O)c2)nnc1-c1ccccc1OC | i | i | i | i | 67.1 | i
CCOC(=O)c1cc(=O)n2[nH]c(-c3ccc(Cl)cc3)cc2n1 | nt | i | nt | nt | nt | nt
Cn1nnnc1Sc1nc(-c2cccnc2)nc2ccccc12 | -12.7 | i | i | i | i | i
C=CCN1C(=O)/C(=C\c2ccc(-c3ccc([N+](=O)[O-])cc3C)o2)C(=O)NC1=S | nt | 102.6 | nt | nt | nt | nt
O=[N+]([O-])c1ccc(N/N=C\c2ccc(N3CCOCC3)o2)nc1 | nt | i | nt | nt | nt | nt
O=C1NN(c2ccc(F)c(Cl)c2)C(=O)/C1=C\c1ccc(-c2cccc(C(=O)O)c2)o1 | nt | i | nt | nt | nt | nt
N#C/C(C(N)=O)=c1/ccc2c(c1)N1C3=C(CCCC3)CC3CCCCC31N=2 (stereo unspecified) | -29.2 | i | i | i | i | i
CCOC(=O)c1c(-c2ccc(OC)cc2)csc1NC(=O)C1CC=CCC1C(=O)O (stereo unspecified) | nt | 105.1 | nt | nt | nt | nt
SMILES | HER2 expr 66K | HePTP inhibitor | E coli RNAP | TNAP act DEA | Hsp90 block | MT1-MMP txn act
CC1(C)CCC2=C(O1)c1ccccc1C(=O)C2=O | nt | nt | nt | nt | 89.4 | nt
CC(NC(=O)/C(C#N)=C/c1ccc(Cl)c(Cl)c1)c1ccccc1 (stereo unspecified) | nt | i | nt | nt | nt | nt
Cc1cc2ncn(C(=O)c3ccc(-c4ccccc4)cc3)c2cc1C | nt | i | nt | nt | nt | nt
CCSC1(SCC)N=C(N)C2(C#N)C(c3ccccc3)NC3=C(CCCC3)C12C#N (stereo unspecified) | nt | i | nt | nt | nt | nt
CC(C)(C)c1cc(CCC(=O)NNC(=O)c2ccccc2)cc(C(C)(C)C)c1O | nt | 56.4 | nt | nt | nt | nt
CC(=O)NC1=NC(=O)/C(=C\c2ccc(I)o2)S1 | nt | 101.9 | nt | nt | nt | nt
CC(C)COCC(CN(Cc1ccccc1)c1ccccc1)N1CCCC1 (stereo unspecified) | nt | nt | nt | nt | 64.2 | nt
Cc1nnc(SCC(=O)N2c3ccccc3Sc3ccccc32)n1N | i | i | i | i | i | i
C=CCN1C(=O)/C(=C\c2ccc(-c3ccc([N+](=O)[O-])cc3Cl)o2)C(=O)NC1=S | nt | i | nt | nt | nt | nt
COc1cc2ccccc2cc1C(=O)Nc1cc(-c2nc3cc(C)ccc3o2)ccc1C | nt | i | nt | nt | nt | nt
COc1cccc(-c2nnn(CC(=O)O)n2)c1 | -22.3 | i | i | i | i | i
N#CC1=C2SCN(c3ccccc3)CN2C(=O)CC1c1cccs1 (stereo unspecified) | -19.6 | i | i | i | i | i
O=C(Nc1ccc2nc(-c3ccccc3)[nH]c2c1)c1ccco1 | nt | nt | nt | nt | nt | i
COc1ccc(C2CC(=O)C3=C(C2)Nc2ncnn2C3c2ccccc2)cc1 (stereo unspecified) | i | i | i | i | 91.3 | i

High-throughput results (PubChem)
